Results from PubChem BioAssay (NCI).
The panel holds about 83,000 compounds, 20% with a hit somewhere; the sample as a whole holds those more often.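 A percent growth of 40 corresponds to 60% growth inhibition; 0 means no net growth; -100 means all cells died. Active threshold: below 10.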 Values without a mark were called inactive. Calls of active or inactive are those of the source.

System: HL-60(TB) leukemia
Experiment: NCI-60 one-dose screen, 48 h (100 = growth as untreated, 0 = no growth, -100 = all killed)
Settings: 10 µM unless noted

| SMILES | growth |
| --- | --- |
| NC(=S)N/N=C/C(=O)O | 87.8% |
| CC1(C)CC[C@]2(CO)CC[C@]3(C)[C@H](CC[C@@H]4[C@@]5(C)CC[C@H](O)C(C)(C)[C@@H]5CC[C@]43C)[C@H]2[C@H]1O | 117% |
| CC(=O)C1CCC2C3CC(C)=C4CC(O)CCC4(C)C3CCC12C (stereo unspecified) | 98.7% |
| CCO/C=N/C1=C(C#N)C(c2ccc(Cl)cc2)c2c(c3ccccc3n(C)c2=O)O1 (stereo unspecified) | 53.4% |
| Nc1nc2nnc(-c3ccccc3)c(-c3ccccc3)n2n1 | 146% |
| Cc1cccc(C(=O)N(C(C)C)C(C)C)c1 | 99.1% |
| Nc1ccc2c3c(cccc13)-c1ccccc1-2 | 4.53% (active) |
| C[C@@H]1CC[C@@H]2[C@@H]1[C@H](OC(=O)/C=C/c1ccccc1)[C@]1(C3CCCCC3)C[C@@H](OC(=O)CO)[C@@]2(C)O1 | 74.5% |
| C#C[C@@]1(O)[C@@H](CO)O[C@@H](n2cc(Cl)c3c(N)ncnc32)[C@@H]1O | -56.8% (active) |
| C=C1C(=O)O[C@H]2[C@H]1CC/C(COC(=O)/C=C\C(=O)NCc1ccc(Cn3c(=O)sn(CCCI)c3=O)cc1)=C\CC[C@@]1(C)O[C@@H]21 | -36.6% (active) |
| CCOC(=O)c1c(NC(=O)c2ccc(OC)cc2)sc2c(CN(C)C)c(O)ccc12 | 1.3% (active) |
| O=C(NCCCNc1cc(-c2cn(-c3ccccc3)nc2-c2cccc(O)c2)ccn1)c1ccccc1 | 8.91% (active) |
| C#CCN(Cc1ccc2nc(N)[nH]c(=O)c2c1)c1ccc(C(=O)NC(CCC(=O)O)C(=O)O)cc1 (stereo unspecified) | 43.6% |
| CCCCC(CCCCCC(CCCC)NCc1ccc2c(c1)OCO2)NCc1ccc2c(c1)OCO2 (stereo unspecified) | -76.6% (active) |
| CCCCCC(=O)Oc1ccc(/C(=C(\C)c2ccccc2)c2ccc(OCCN(CC)CC)cc2)cc1 | 33.9% |
| S=C(c1cccs1)N1CCN(c2cccc(Cl)c2)CC1 | 90.8% |
| C=C1C(=O)O[C@H]2[C@H]1CC/C(COC(=O)/C=C/C(=O)OC/C1=C/CC[C@@]3(C)O[C@H]3[C@H]3OC(=O)C(=C)[C@@H]3CC1)=C\CC[C@@]1(C)O[C@@H]21 | -23.6% (active) |
| CCOc1ccccc1/C=N/Nc1nc2ccccc2o1 | 98.6% |
| O=C1NCCc2c1noc2-c1ccccc1 | 102% |
| O=c1[nH]nc(-c2ccc(Cl)cc2)cc1Cc1ccccc1 | 77% |
| CCCCNC(=O)C(=O)NCCCC | 113% |
| OCC(O)C(O)C(O)C(/C=N/Nc1ccccc1)=N/Nc1ccccc1 (stereo unspecified) | 98.6% |
| COc1ccc(C(=O)c2cc3c(N)c(C(=O)Nc4cccc5ccccc45)sc3nc2C)cc1 | -49% (active) |
| CSc1nnc(-c2sc3nnc(-c4ccccc4)c(-c4ccccc4)c3c2O)o1 | 107% |
| COc1cc(-c2nc(-c3nc4ccc(Cl)cc4[nH]3)cc3c2[nH]c2ccccc23)cc(OC)c1OC | 68.7% |
| Cc1ccc(-c2cc(-c3ccc(C)cc3)nc(NCCNc3ccnc4cc(Cl)ccc34)n2)cc1 | -44.6% (active) |
